We go through eight compounds from PubChem BioAssay (NCI).

About 83,000 compounds went through this panel and 20% of them were active in at least one assay; those are over-represented in the sample as a whole.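 Single-concentration screen, 48 h exposure, 96-well plates. Endpoint: percent growth. Below 10 = active.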 Unmarked numbers belong to inactive results. The source made the active and inactive calls.

Test systems include MOLT-4 leukemia; SR leukemia; RPMI-8226 leukemia; OVCAR-8 ovarian; OVCAR-5 ovarian; OVCAR-4 ovarian; SK-OV-3 ovarian; IGROV1 ovarian; OVCAR-3 ovarian; HS 578T breast; NCI/ADR-RES ovarian; T-47D breast; BT-549 breast; MDA-MB-435 melanoma; SW-620 colon; HCC-2998 colon; KM12 colon; MCF7 breast; HCT-116 colon.
What all share (test): NCI-60 one-dose screen, 48 h (100 = growth as untreated, 0 = no growth, -100 = all killed)
What all share (conditions): 10 µM unless noted

As for `CCCC[C@H](NC(=O)[C@H]1CCCCN1C)C(=O)N(C)[C@H](C[C@@H](OC(C)=O)c1nc(C(=O)N[C@@H](Cc2ccccc2)C[C@H](C)C(=O)OCC)cs1)C(C)C`, the growth is 12.7% in the experiment on MOLT-4 leukemia; 4.92% (active) in the experiment on SR leukemia; 10.7% in the experiment with RPMI-8226 leukemia; 21% with OVCAR-8 ovarian; 36.2% with OVCAR-5 ovarian; 49.5% with OVCAR-4 ovarian. Moreover, the growth was -6.08% (active) in the experiment on SK-OV-3 ovarian; 24.4% in the experiment on IGROV1 ovarian; 3.86% (active) in the experiment with OVCAR-3 ovarian; 12.1% in the experiment on HS 578T breast; 4.37% (active) in the experiment on NCI/ADR-RES ovarian; 38.6% with T-47D breast. Besides, the growth is -25.6% (active) with BT-549 breast; -6.84% (active) in the experiment on MDA-MB-435 melanoma; 24.6% in the experiment on SW-620 colon; 14.5% with HCC-2998 colon; 13.1% in the experiment with KM12 colon.

Turning to `CC(C)CCC(=O)O[C@H]1CC[C@H]2[C@@H]3CCC4=CC(=O)CC[C@]4(C)[C@H]3CC[C@]12C`, the growth is 96% with MOLT-4 leukemia; 90.7% with SR leukemia; 98.6% in the experiment on RPMI-8226 leukemia; 104% with OVCAR-8 ovarian; 93% with OVCAR-5 ovarian; 103% with OVCAR-4 ovarian. The growth in the experiment with SK-OV-3 ovarian is 128%; in the experiment with IGROV1 ovarian it was 96.3%; in the experiment with OVCAR-3 ovarian, 97.9%; with HS 578T breast, 86.9%; with NCI/ADR-RES ovarian, 99%; in the experiment on T-47D breast, 102%. In addition, the growth was 104% in the experiment on BT-549 breast; 96.6% in the experiment with MDA-MB-435 melanoma; 94.5% in the experiment with SW-620 colon; 105% in the experiment with MCF7 breast; 105% in the experiment on HCC-2998 colon; 95.2% with KM12 colon.

On to `CC1(C)CN1P(=O)(N1CC1(C)C)N1CC1(C)C` (configuration not stated), for which the growth in the experiment on MOLT-4 leukemia is 96.6%; in the experiment with SR leukemia, 91.3%; in the experiment with RPMI-8226 leukemia it was 105%; in the experiment with OVCAR-8 ovarian, 90.5%; in the experiment on OVCAR-5 ovarian it was 115%; in the experiment on OVCAR-4 ovarian, 97.9%. For the same compound, the growth is 102% in the experiment with SK-OV-3 ovarian; 114% in the experiment with IGROV1 ovarian; 118% in the experiment with OVCAR-3 ovarian; 93.8% with HS 578T breast; 113% in the experiment on NCI/ADR-RES ovarian; 107% in the experiment on T-47D breast. For the same compound, the growth with BT-549 breast was 105%; in the experiment on SW-620 colon, 100%; in the experiment on MCF7 breast, 92.8%; in the experiment on HCT-116 colon, 105%; in the experiment on HCC-2998 colon, 110%; in the experiment with KM12 colon it was 116%.

With `CC(=O)O[C@@H]1CC[C@]2(C)[C@H]3CC[C@]4(C)C(=O)CC[C@H]4[C@@H]3C[C@@H]3SC(N)=N[C@@]32C1`, the growth in the experiment with MOLT-4 leukemia is 45.6%; in the experiment on SR leukemia, 31.7%; with RPMI-8226 leukemia, 48.4%; in the experiment with OVCAR-8 ovarian, 76.8%; in the experiment on OVCAR-5 ovarian, 98.7%; in the experiment on OVCAR-4 ovarian, 84%. For the same compound, the growth with SK-OV-3 ovarian is 79.1%; in the experiment with IGROV1 ovarian it was 67.3%; in the experiment on OVCAR-3 ovarian, 36.2%; with HS 578T breast, 54.5%; in the experiment with NCI/ADR-RES ovarian, 44%; with T-47D breast, 65.8%. In addition, the growth in the experiment on BT-549 breast is 45.2%; in the experiment on MDA-MB-435 melanoma it was 2.34% (active); in the experiment with MCF7 breast, 32.6%; in the experiment with HCT-116 colon, 32.7%; with HCC-2998 colon, 82.1%; in the experiment with KM12 colon it was 33.1%.

Take `CNC12C3C4C1C1C2C3C41C(=O)N[C@H](C(=O)N(C)[C@H](C[C@@H](OC(C)=O)c1nc(C(=O)N[C@@H](Cc2ccccc2)C[C@H](C)C(=O)OC)cs1)C(C)C)C1CC1` (some centres not stated): the growth in the experiment with MOLT-4 leukemia was -1.54% (active); in the experiment on SR leukemia, -12.7% (active); in the experiment with RPMI-8226 leukemia it was -6.94% (active); in the experiment with OVCAR-8 ovarian it was 20.1%; in the experiment on OVCAR-5 ovarian it was 56.6%; in the experiment on OVCAR-4 ovarian, 44.5%. Moreover, the growth is 40.7% with SK-OV-3 ovarian; 17% in the experiment on IGROV1 ovarian; -32.9% (active) with OVCAR-3 ovarian; 32.3% with HS 578T breast; 62% in the experiment on NCI/ADR-RES ovarian; 50.9% in the experiment on T-47D breast. In addition, the growth is -34.7% (active) in the experiment with BT-549 breast; 53.1% in the experiment on SW-620 colon; 15.7% in the experiment with MCF7 breast; -60.8% (active) in the experiment on HCC-2998 colon; -9.24% (active) in the experiment on KM12 colon.

With `C=CCCCN=C=S`, the growth was 40.7% in the experiment on MOLT-4 leukemia; 27% in the experiment with SR leukemia; 49% in the experiment on RPMI-8226 leukemia; 89.6% in the experiment on OVCAR-8 ovarian; 86.9% with OVCAR-5 ovarian; 88.8% with OVCAR-4 ovarian. The growth is 70.7% in the experiment with SK-OV-3 ovarian; 72% in the experiment on IGROV1 ovarian; 57.8% with OVCAR-3 ovarian; 98% in the experiment with HS 578T breast; 87.2% with NCI/ADR-RES ovarian; 47.3% in the experiment on T-47D breast. Also, the growth is 67.1% in the experiment on BT-549 breast; 66.5% in the experiment on SW-620 colon; 40.5% in the experiment on MCF7 breast; 44.7% in the experiment with HCT-116 colon; 102% with HCC-2998 colon; 49.9% with KM12 colon.

As to `CCCC(=O)O[C@@H]1C[C@H]2C[C@@H](O[C@@H]3O[C@@H](C)[C@@H](O)[C@@H](O)[C@H]3OC)C[C@@H](C[C@@H](C)/C=C/C=C\C[C@@H]3O[C@@H](C[C@@H]3C)[C@@H](O)C[C@H]3C[C@@]1(O)C(=O)O3)O2`, the growth is 37.5% with MOLT-4 leukemia; 85.9% with SR leukemia; 27.3% with RPMI-8226 leukemia; 41.1% in the experiment on OVCAR-8 ovarian; 74.5% in the experiment with OVCAR-5 ovarian; 25.4% in the experiment on OVCAR-4 ovarian. Further, the growth is 52.4% with SK-OV-3 ovarian; 70.1% with IGROV1 ovarian; 59.8% in the experiment with OVCAR-3 ovarian; 96.7% in the experiment with HS 578T breast; 67.6% in the experiment on NCI/ADR-RES ovarian; 17.4% in the experiment on T-47D breast. Moreover, the growth was 46.9% in the experiment on BT-549 breast; 87.4% with SW-620 colon; 25.7% with MCF7 breast; 56.3% in the experiment with HCT-116 colon; 59.4% in the experiment with HCC-2998 colon; 65.3% with KM12 colon.

`O=C(CC1(O)C(=O)Nc2ccc(Br)cc21)c1ccc(C(=O)NCC2CCC3(CC2)OOC2(CCCCC2)OO3)cc1` (configuration not stated): the growth with MOLT-4 leukemia was -29.4% (active); in the experiment on SR leukemia, -38.7% (active); in the experiment on RPMI-8226 leukemia, -27.4% (active); in the experiment with OVCAR-8 ovarian it was 41.7%; with OVCAR-5 ovarian it was 95.8%; in the experiment with OVCAR-4 ovarian, 48.7%. Also, the growth in the experiment on SK-OV-3 ovarian was 70.6%; in the experiment on IGROV1 ovarian, 14.8%; in the experiment with OVCAR-3 ovarian, 8.92% (active); in the experiment with HS 578T breast it was 62.9%; in the experiment on NCI/ADR-RES ovarian it was 64.6%; in the experiment on T-47D breast, 14.7%. Also, the growth is 63.6% in the experiment with BT-549 breast; 36.1% with MDA-MB-435 melanoma; 32.5% with MCF7 breast; 38.9% in the experiment on HCT-116 colon; 99.7% in the experiment on HCC-2998 colon; 31.6% with KM12 colon.
